Results from ChEMBL document CHEMBL3988442, “University of Dundee, Small-Polar-MMV Screening Library” (2021).
In all, about 48,000 compounds went through this assay and about 13,000 (27%) showed an effect of 50% or more. This is one part of the list.

Each compound was assayed on Wolbachia pipientis (assay: Anti-Wolbachia Cell-Based Screen). Conditions: 5 µM.
Format: functional
Design: scale not given: in the data most compounds retested in dose-response had high values
In the case of COc1cc(Cl)c(NC(=O)NCCn2cccc2)cc1OC, the “Percent Effect” value is reported as -6.144%.
For CC(O)CN1CCC(CNCCOCC(F)(F)F)CC1 (configuration not stated), the “Percent Effect” value was 8.822%.
For CCN1CC[C@@H]2OC[C@H](C(=O)NCc3cccs3)C[C@@H]2C1, the “Percent Effect” value was 91.2%.
For CCN(CC)C(=O)c1nc2c(s1)CCN(C(=O)Nc1ccccc1)CC2, the “Percent Effect” value was 97.77%.
O=C(O)C(c1cccc2c1OCC2)N1CCC(N2CCCC2)CC1 (configuration not stated) was tested, and the “Percent Effect” value was -6.638%.
COc1ccc(CNCC2CCN(c3ccccc3OC)C2)cc1O (configuration not stated) was tested, and the “Percent Effect” value was 114.3%.
In the case of Cc1ccc(CNC(c2ccccc2)c2nccn2C)cc1C (configuration not stated), the “Percent Effect” value is reported as -2.774%.
In the case of Cc1nn(C)c2nc(N(Cc3cnn(C)c3)C3CCCCC3)sc12, the “Percent Effect” value is reported as -14.1%.
In the case of CC(C)(C)NC(=O)CN1CCCN(c2ccc(C#N)cn2)CC1, the “Percent Effect” value is reported as 24.81%.
Cn1cc(CN2CC[C@@H]3[C@@H](CCC(=O)N3CCc3ccccc3)C2)cn1 was tested, and the “Percent Effect” value was -6.541%.
CC(Cn1cccn1)NC(=O)N1CCC(NS(C)(=O)=O)CC1 (configuration not stated) was tested, and the “Percent Effect” value was 10.97%.
CC(C)[C@H]1CN(CC2CCC2)C[C@@H]1NC(=O)c1ccc(=O)[nH]c1 was tested, and the “Percent Effect” value was 7.651%.
CCNC(=O)Cc1ccc(-c2cccc3c2CCNC3)cc1 was tested, and the “Percent Effect” value was 110.7%.
In the case of O=S(=O)(c1ccccc1)N1CCCC1c1cc[nH]n1 (configuration not stated), the “Percent Effect” value is reported as 100.7%.
For O=C(O)C(F)(F)F.O=C(O)C(F)(F)F.O=C(O)C(F)(F)F.c1cc(CN2C[C@@H]3OCCN(CCN4CCCC4)[C@@H]3C2)co1, the “Percent Effect” value was -5.454%.
For CC(C)N(CCO)C(=O)C1CCC(=O)N(Cc2ccc(Cl)cc2)C1 (configuration not stated), the “Percent Effect” value was 0.7255%.
In the case of CCCOc1ccc(NC(=O)NCCC(=O)N(C)C)cc1Cl, the “Percent Effect” value is reported as -12.35%.
In the case of Cn1ncc2c1CCCC2NCc1cccnc1 (configuration not stated), the “Percent Effect” value is reported as 87.53%.
With Cc1cc(C)nc(NC2CCN(CCOC(C)C)CC2)n1 the “Percent Effect” value was 107%.
In the case of COCC1CN(Cc2ccc(OC)cc2)Cc2nnn(CC3CC3)c21.O=C(O)C(F)(F)F (configuration not stated), the “Percent Effect” value is reported as -5.304%.
For O=C(O)C(F)(F)F.O=S(=O)(C1CC1)N1CCOCC2(CCN(c3ccccn3)C2)C1 (configuration not stated), the “Percent Effect” value was 8.73%.
COCCN(CCOC)Cc1c(C)nc2ccccc2c1O was tested, and the “Percent Effect” value was 87.45%.
Cn1c(C2CC2)nc2cc(NC(=O)C3CC=CC3)ccc21 was tested, and the “Percent Effect” value was -5.037%.
With Cc1ncc(CN(C)CC(O)c2ccc(OC(F)(F)F)cc2)s1 (configuration not stated) the “Percent Effect” value was -20.59%.
With Cc1oc(-c2ccc(F)cc2)nc1CN1CCOCS1(=O)=O the “Percent Effect” value was 1.059%.
Cc1ccc(CN(Cc2ccccn2)C(=O)[C@H]2CC[C@@H](N)C2)s1 was tested, and the “Percent Effect” value was -33.4%.
For CCOc1ncccc1CNC(=O)CN1CCCCCC1=O, the “Percent Effect” value was -62.17%.
In the case of CS(=O)(=O)N1CCO[C@@H]2CN(C(=O)C3CCOC3)CC[C@@H]2C1 (some centres not stated), the “Percent Effect” value is reported as 99.33%.
CCN1CCCC(CN(C)c2nccc(-c3ccc(C)nc3C)n2)C1 (configuration not stated) was tested, and the “Percent Effect” value was 89.59%.
CC(NC(=O)NCc1cc(Br)cs1)c1ccccn1 (configuration not stated) was tested, and the “Percent Effect” value was 100.4%.
For OC1CCCOC12CCN(Cc1nnc(-c3cccnc3)o1)CC2 (configuration not stated), the “Percent Effect” value was -12.47%.
For CN(Cc1nc(C2CC2)no1)C1CCCN(c2cccnn2)C1 (configuration not stated), the “Percent Effect” value was -5.639%.
CCn1c(CN2CCCC2)nnc1C1CCN(Cc2cc(C)no2)CC1 was tested, and the “Percent Effect” value was -0.1861%.
With Cc1cnc(NCC(C)(C)N2CCCCC2)nc1 the “Percent Effect” value was 1.17%.
Cc1nc(-c2ccc(CC(=O)N3CCNC(=O)C3)cc2)cs1 was tested, and the “Percent Effect” value was -10.4%.
For CCS(=O)(=O)N1CCC2(CC1)CN(c1cccnc1)C(=O)CO2.O=C(O)C(F)(F)F, the “Percent Effect” value was 93.05%.
CCOCCCNC(=O)CN(c1cc(C)cc(C)c1)S(C)(=O)=O was tested, and the “Percent Effect” value was 107.2%.
In the case of O=c1[nH]c2cc(S(=O)(=O)N3CCC(c4ccsc4)CC3)ccc2o1, the “Percent Effect” value is reported as 12.73%.
With O=C(c1cc2c(s1)CCC2)N1CCCC(c2cnccn2)C1 (configuration not stated) the “Percent Effect” value was 144.9%.
For CCCn1cc(C(=O)NC(C)c2c(C)nn(CC)c2C)c(C)n1 (configuration not stated), the “Percent Effect” value was 107.4%.
For CCN(CC)c1nc(C)cc(C(=O)Nc2cnn(CC)c2)n1, the “Percent Effect” value was 114.1%.
CCOc1cc(CN2CCCC2)ccc1Oc1cccc(C#N)n1 was tested, and the “Percent Effect” value was -4.025%.
For Cc1ccc(C)c2c(O)cc(CNCCNC(=O)C(C)C)nc12, the “Percent Effect” value was -21.09%.
For COc1c(F)cc(CN2CCC3(CC2)C(C(=O)O)CC(=O)N3C)cc1Cl (configuration not stated), the “Percent Effect” value was 5.354%.
For Cc1ccc(CCN2C(=O)CC[C@H]3CN(Cc4cnn(C)c4)CC[C@H]32)o1, the “Percent Effect” value was 42.08%.
In the case of Cc1csc(CN2CCC3(CC2)COC(COc2ccccn2)C3)n1 (configuration not stated), the “Percent Effect” value is reported as 106.5%.
In the case of CCC(C)(CC(=O)OC)NCc1cc(C)on1 (configuration not stated), the “Percent Effect” value is reported as -8.886%.
CNC(=O)c1cnc(/C=C/c2cc(OC)cc(OC)c2)s1 was tested, and the “Percent Effect” value was 5.835%.
With CN(C)CCN(C)C(=O)c1cnc2c(c1)nc(-c1ccccc1Cl)n2C the “Percent Effect” value was -6.044%.
In the case of CC(C)C(=O)NC1CCN(CCO)CC1, the “Percent Effect” value is reported as -14.55%.
With Cc1cccc(CN2CC3(CCN(Cc4ccoc4)CC3)OCC2=O)n1.O=C(O)C(F)(F)F.O=C(O)C(F)(F)F the “Percent Effect” value was 122.8%.
O=C1CCCN1CCN1CCC(c2ccn[nH]2)CC1 was tested, and the “Percent Effect” value was 6.838%.
With CS(=O)(=O)c1ccc(CNC(=O)N2CCC(C(N)=O)C2)cc1 (configuration not stated) the “Percent Effect” value was -0.5949%.
Cn1cc(CN2CCCCC2c2ccc(-c3cnn(C)c3)nc2)cn1 (configuration not stated) was tested, and the “Percent Effect” value was 49.11%.
For NC(=O)C1(c2cnccn2)CCCN1Cc1ccccn1 (configuration not stated), the “Percent Effect” value was 123%.
For CCNC(=O)C1CCCN(c2cccc(C(F)(F)F)n2)C1 (configuration not stated), the “Percent Effect” value was 5.494%.
For CN(C)S(=O)(=O)N1C[C@@H]2CC[C@H](C1)N(Cc1ccc3nsnc3c1)C2, the “Percent Effect” value was 4.433%.
With CCC(=O)N1CCC(c2cncc(Oc3cccnc3)n2)CC1 the “Percent Effect” value was 118.9%.
With Cc1cc(C)n(CCNC(=O)c2ncc[nH]2)c(=O)n1 the “Percent Effect” value was -0.5408%.
For CNCC(=O)Nc1ccc(-c2cnc(NCCS(C)(=O)=O)nc2)cc1, the “Percent Effect” value was 99.21%.
For C=Cn1cc(CN2CCN(CC3(c4ccccc4)CC3)CC2)c(C)n1, the “Percent Effect” value was 101.3%.
CN(CCn1cccn1)S(=O)(=O)c1ccc(C#N)cc1 was tested, and the “Percent Effect” value was -4.99%.
In the case of Cn1cc(CCCN2CCN(C(=O)c3cccc(O)c3)CC2)cn1, the “Percent Effect” value is reported as -1.766%.
In the case of COc1ccc2cc(-c3n[nH]cc3CN3CCSCC3)ccc2c1, the “Percent Effect” value is reported as -6.074%.
CC(C)N1CC(C(=O)NC(C)(C)CNC(=O)OC(C)(C)C)CC1=O (configuration not stated) was tested, and the “Percent Effect” value was 16.31%.
O=C(NCCC(=O)N1CCCC1)C(OC1CCCC1)c1ccccc1 (configuration not stated) was tested, and the “Percent Effect” value was -0.3907%.
Cc1cnn(C2CCCN(C(=O)c3ccn(C)c(=O)c3)C2)c1 (configuration not stated) was tested, and the “Percent Effect” value was -5.065%.
With Cn1nnn(-c2ccc(NS(=O)(=O)c3ccc(F)c(Cl)c3)cc2)c1=O the “Percent Effect” value was -5.508%.
In the case of O=C(O)C(F)(F)F.O=C(c1cnoc1)N1CCC[C@]2(C[C@@H](OCc3ccccn3)CO2)C1, the “Percent Effect” value is reported as 20.74%.
With Cn1nc2c(cc1=O)CN(Cc1nc(C3CC3)no1)CC2 the “Percent Effect” value was 27.59%.
In the case of CN(C)c1nccc(CNC(=O)NCc2ccco2)n1, the “Percent Effect” value is reported as -7.993%.
With Cc1noc(C)c1CC(=O)N1CC[C@@](C)(O)[C@H](Oc2ccccc2)C1 the “Percent Effect” value was 138.5%.
With Cc1cnn(CCC(=O)N2CCCN(c3ncccc3C#N)CC2)c1 the “Percent Effect” value was 7.127%.
In the case of COc1ccc(C)cc1CNCc1ccc(-n2nc(C)cc2C)nc1, the “Percent Effect” value is reported as -14.66%.
In the case of O=C(COCC1CC1)N1CCCC(n2cncn2)C1 (configuration not stated), the “Percent Effect” value is reported as 10.78%.
With CN(C)c1cc(C2CCCN2)ccn1 (configuration not stated) the “Percent Effect” value was 114.7%.
For c1cc(CN2CCN(Cc3cscn3)CC2)cs1, the “Percent Effect” value was -0.1438%.
With COCCN1C[C@H]2CCN(C(C)=O)CC[C@H]2S1(=O)=O the “Percent Effect” value was -12.61%.
CCN(Cc1ccco1)C(=O)Nc1cc(C(F)(F)F)c[nH]c1=O was tested, and the “Percent Effect” value was 8.276%.
For Cc1cnn(CC2CCCCN2C(=O)c2ccc3nnc(C)n3c2)c1 (configuration not stated), the “Percent Effect” value was -9.496%.
For CC(C)(C)c1ccc(S(=O)(=O)CCNC(=O)c2cnccn2)cc1, the “Percent Effect” value was -1.994%.
In the case of Cn1ccnc1-c1cn(CCc2nnc(N)s2)nn1, the “Percent Effect” value is reported as 90.14%.
O=C(CN1CCCCCC1=O)NC1CCc2nccn2C1 (configuration not stated) was tested, and the “Percent Effect” value was 0.7111%.
CN1CCCN(Cn2nc(-c3ccccc3F)ccc2=O)CC1 was tested, and the “Percent Effect” value was 154.5%.
With COCCCc1nc(-c2ccc(S(=O)(=O)N3CCCC3)cc2)cs1 the “Percent Effect” value was 23.72%.
For CSCc1cccc(S(=O)(=O)NCCCn2ccnc2)c1, the “Percent Effect” value was -11.24%.
With Cc1nc(O)cc(C2CCN(Cc3cccc(F)c3F)C2)n1.O=C(O)CC(O)(CC(=O)O)C(=O)O (configuration not stated) the “Percent Effect” value was -5.944%.
In the case of Cc1noc(C)c1CS(=O)(=O)CC(=O)NCCc1ccccc1, the “Percent Effect” value is reported as -9.569%.
In the case of COCCC1(CO)CCCN(C(=O)c2cccnc2O)C1 (configuration not stated), the “Percent Effect” value is reported as 1.104%.
For Cc1csc2cc(C(=O)NC3CCCC3)cnc12, the “Percent Effect” value was 127%.
COc1ccccc1C(O)Cn1cc(C(=O)NCC2CC2)nn1 (configuration not stated) was tested, and the “Percent Effect” value was -12.95%.
In the case of Cc1ccc(-c2c[nH]c([C@@H]3COCCN3Cc3cccnc3)n2)cc1, the “Percent Effect” value is reported as -11%.
In the case of O=C(NCc1cccnc1)[C@@H]1C[C@H]2[C@H](CCN2c2ncc(F)cn2)O1.O=C(O)C(F)(F)F.O=C(O)C(F)(F)F, the “Percent Effect” value is reported as -1.497%.
For CN(C)[C@@H]1CCN(C(=O)C2CCOCC2)[C@H]1Cc1ccncc1.O=C(O)C(F)(F)F.O=C(O)C(F)(F)F, the “Percent Effect” value was -5.936%.
In the case of Cc1cc(NC(=O)N(Cc2ccc(C#N)cc2)C(C)C)no1, the “Percent Effect” value is reported as 2.443%.
COc1cccc(C(O)CNC(=O)CC2CCCCC2)c1 (configuration not stated) was tested, and the “Percent Effect” value was 1.218%.
In the case of CC(=O)Nc1nc(CN2CCCCC2Cn2cncn2)cs1 (configuration not stated), the “Percent Effect” value is reported as 101%.
CC(C)CN1CCc2[nH]cnc2C12CCN(C(=O)c1ccnn1C)CC2 was tested, and the “Percent Effect” value was -2.92%.
In the case of O=C(CCN1CCCCC1c1cc2ccccc2[nH]1)N1CCOCC1 (configuration not stated), the “Percent Effect” value is reported as -12.84%.
Cn1ncc2c(=O)[nH]c(N3CCN(C(=O)c4ccsc4)CC3)nc21 was tested, and the “Percent Effect” value was 8.888%.
In the case of CCC[C@H]1CN(C2CCOCC2)C[C@@H]1NC(=O)CCn1ccnc1C, the “Percent Effect” value is reported as 0.5076%.
In the case of CCc1c(C)sc2ncnc(N3C[C@H](O)[C@@H](N4CCCC4)C3)c12, the “Percent Effect” value is reported as 10.47%.
CCOC(=O)CNC(=O)C1CN(C(=O)c2cnccn2)C1 was tested, and the “Percent Effect” value was 12.27%.
With Cn1cccc1-c1cc(C(=O)N2CCCCC2c2ccc(F)cc2)[nH]n1 (configuration not stated) the “Percent Effect” value was 6.407%.
With O=C(O)C(F)(F)F.c1csc(CN2CCC3(CCOCC3COCC3CC3)CC2)n1 (configuration not stated) the “Percent Effect” value was 99.84%.
COC(=O)CC(NC(=O)CCn1cccn1)c1ccc(C)cc1 (configuration not stated) was tested, and the “Percent Effect” value was -17.18%.
In the case of CC(=O)Nc1ccc(C(=O)N(C)C(C)Cc2cc(C)ccn2)cn1 (configuration not stated), the “Percent Effect” value is reported as -9.308%.
